For assay [1], the system named is Tyrosine-protein kinase ABL1 (Homo sapiens), P00519 [T315I]. Conditions: at 1 µM.
The subject of assay [2] is Tyrosine-protein kinase ABL1 (Homo sapiens), P00519 [Y253F]. Conditions: at 0.1 µM.
For assay [3] the test system is unchanged. Conditions: at 1 µM.
The target in assay [4] is Tyrosine-protein kinase ABL1 (Homo sapiens) (UniProt P00519). Conditions: at 0.1 µM.
The target is the same in assay [5]. Conditions: at 1 µM.
Assay [6] has as its target ALK tyrosine kinase receptor (Homo sapiens) (UniProt Q9UM73). Conditions: at 0.1 µM.
Assay [7] has the same target. The following applies: at 1 µM.
Assay [8] has as its target Tyrosine-protein kinase ABL2 (Homo sapiens) (UniProt P42684). The following applies: at 0.1 µM.
Assay [9] has the same target. Conditions: at 1 µM.
Assay [10] deals with Tyrosine-protein kinase receptor UFO (Homo sapiens) (UniProt P30530). Conditions: at 0.1 µM.
Assay [11] has the same target. Conditions: at 1 µM.
Assay [12] concerns the target Tyrosine-protein kinase Blk (Homo sapiens) (UniProt P51451). The following applies: at 0.1 µM.
The target is the same in assay [13]. The following applies: at 1 µM.
For assay [14], the target named is T1, Cytoplasmic tyrosine-protein kinase BMX (Homo sapiens) (UniProt P51813).
T1 sequence (whole entry): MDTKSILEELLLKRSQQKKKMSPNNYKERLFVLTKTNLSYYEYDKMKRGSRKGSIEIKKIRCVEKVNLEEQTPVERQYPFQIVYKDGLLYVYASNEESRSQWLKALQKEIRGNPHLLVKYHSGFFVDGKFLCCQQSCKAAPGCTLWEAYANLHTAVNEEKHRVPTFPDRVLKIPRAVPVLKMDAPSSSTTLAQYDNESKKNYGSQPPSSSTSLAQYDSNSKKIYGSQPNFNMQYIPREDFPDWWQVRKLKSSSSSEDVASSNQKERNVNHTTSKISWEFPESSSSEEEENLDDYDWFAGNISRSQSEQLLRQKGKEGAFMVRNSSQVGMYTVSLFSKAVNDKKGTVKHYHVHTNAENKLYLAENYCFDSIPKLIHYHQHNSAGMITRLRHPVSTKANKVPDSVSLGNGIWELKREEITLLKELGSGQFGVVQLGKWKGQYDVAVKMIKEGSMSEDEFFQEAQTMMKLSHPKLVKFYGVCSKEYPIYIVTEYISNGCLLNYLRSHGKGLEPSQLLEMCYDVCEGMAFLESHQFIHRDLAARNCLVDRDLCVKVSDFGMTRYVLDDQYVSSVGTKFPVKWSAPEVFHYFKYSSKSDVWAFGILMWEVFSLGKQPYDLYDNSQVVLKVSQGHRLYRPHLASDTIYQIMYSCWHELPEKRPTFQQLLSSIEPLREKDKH
The following applies: at 0.1 µM.

For assay [15], the target named is T1, Cytoplasmic tyrosine-protein kinase BMX (Homo sapiens). Conditions: at 1 µM.
The target of assay [16] is Protein-tyrosine kinase 6 (Homo sapiens) (UniProt Q13882). The following applies: at 0.1 µM.
The target is the same in assay [17]. The following applies: at 1 µM.
Assay [18] concerns the target Tyrosine-protein kinase BTK (Homo sapiens) (UniProt Q06187). Conditions: at 0.1 µM.
For assay [19] the target is unchanged. The following applies: at 1 µM.
In assay [20] the target is Tyrosine-protein kinase CSK (Homo sapiens) (UniProt P41240). Conditions: at 0.1 µM.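 Also: value given is the averaged percent inhibition of CSK kinase activity, from the GSK PKIS kinase inhibitor set screening panel.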
Chain of Tyrosine-protein kinase CSK (Homo sapiens) (P41240 2-450 limits assumed): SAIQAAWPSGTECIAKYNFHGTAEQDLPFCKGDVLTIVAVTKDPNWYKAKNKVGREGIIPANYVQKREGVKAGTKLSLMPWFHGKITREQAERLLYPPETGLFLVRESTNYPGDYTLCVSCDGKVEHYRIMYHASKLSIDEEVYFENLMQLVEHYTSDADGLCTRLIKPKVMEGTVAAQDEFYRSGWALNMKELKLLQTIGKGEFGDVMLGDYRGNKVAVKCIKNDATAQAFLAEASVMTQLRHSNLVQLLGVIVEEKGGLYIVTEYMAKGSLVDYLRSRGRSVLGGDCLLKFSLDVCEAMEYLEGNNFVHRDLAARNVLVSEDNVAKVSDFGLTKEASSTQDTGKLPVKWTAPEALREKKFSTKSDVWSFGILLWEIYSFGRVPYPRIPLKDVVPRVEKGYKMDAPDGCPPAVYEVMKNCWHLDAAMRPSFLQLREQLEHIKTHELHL

Chain of Protein-tyrosine kinase 6 (Homo sapiens) (Q13882 whole entry, looked up): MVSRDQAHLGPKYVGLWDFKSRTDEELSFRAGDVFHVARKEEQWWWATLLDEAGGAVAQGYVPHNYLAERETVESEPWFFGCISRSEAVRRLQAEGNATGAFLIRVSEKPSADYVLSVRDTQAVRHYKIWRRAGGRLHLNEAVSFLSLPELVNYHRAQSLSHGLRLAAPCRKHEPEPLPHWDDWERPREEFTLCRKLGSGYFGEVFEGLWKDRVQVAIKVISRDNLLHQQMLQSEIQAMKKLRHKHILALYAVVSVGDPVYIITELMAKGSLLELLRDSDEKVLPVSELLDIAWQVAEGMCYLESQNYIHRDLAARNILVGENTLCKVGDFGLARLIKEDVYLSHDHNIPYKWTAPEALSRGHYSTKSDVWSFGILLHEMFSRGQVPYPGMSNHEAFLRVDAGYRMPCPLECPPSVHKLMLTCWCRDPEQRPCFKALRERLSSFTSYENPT
Chain of Tyrosine-protein kinase receptor UFO (Homo sapiens) (P30530 whole entry): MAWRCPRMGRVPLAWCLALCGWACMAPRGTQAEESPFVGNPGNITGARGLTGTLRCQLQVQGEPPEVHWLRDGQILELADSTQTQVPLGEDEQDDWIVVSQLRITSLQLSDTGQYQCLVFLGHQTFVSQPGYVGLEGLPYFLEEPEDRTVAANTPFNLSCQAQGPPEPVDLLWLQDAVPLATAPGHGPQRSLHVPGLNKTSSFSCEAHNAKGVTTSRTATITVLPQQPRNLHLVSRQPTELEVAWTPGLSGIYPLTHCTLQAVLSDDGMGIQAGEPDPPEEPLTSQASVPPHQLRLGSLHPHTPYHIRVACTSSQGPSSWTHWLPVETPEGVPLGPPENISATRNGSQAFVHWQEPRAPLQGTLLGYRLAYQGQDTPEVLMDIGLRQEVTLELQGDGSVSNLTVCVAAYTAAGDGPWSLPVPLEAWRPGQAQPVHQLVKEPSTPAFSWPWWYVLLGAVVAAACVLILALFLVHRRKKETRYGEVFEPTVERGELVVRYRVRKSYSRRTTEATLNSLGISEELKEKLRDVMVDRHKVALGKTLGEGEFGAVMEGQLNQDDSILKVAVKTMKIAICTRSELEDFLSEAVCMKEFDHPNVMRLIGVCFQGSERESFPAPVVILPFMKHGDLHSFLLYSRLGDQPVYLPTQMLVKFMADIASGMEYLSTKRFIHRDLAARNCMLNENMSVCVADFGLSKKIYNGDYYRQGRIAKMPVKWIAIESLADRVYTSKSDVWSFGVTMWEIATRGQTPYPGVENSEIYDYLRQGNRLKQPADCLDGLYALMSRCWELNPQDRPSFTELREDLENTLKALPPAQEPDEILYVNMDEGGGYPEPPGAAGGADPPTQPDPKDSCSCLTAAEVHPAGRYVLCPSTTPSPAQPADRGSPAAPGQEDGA
Chain of Tyrosine-protein kinase BTK (Homo sapiens) (Q06187 whole entry): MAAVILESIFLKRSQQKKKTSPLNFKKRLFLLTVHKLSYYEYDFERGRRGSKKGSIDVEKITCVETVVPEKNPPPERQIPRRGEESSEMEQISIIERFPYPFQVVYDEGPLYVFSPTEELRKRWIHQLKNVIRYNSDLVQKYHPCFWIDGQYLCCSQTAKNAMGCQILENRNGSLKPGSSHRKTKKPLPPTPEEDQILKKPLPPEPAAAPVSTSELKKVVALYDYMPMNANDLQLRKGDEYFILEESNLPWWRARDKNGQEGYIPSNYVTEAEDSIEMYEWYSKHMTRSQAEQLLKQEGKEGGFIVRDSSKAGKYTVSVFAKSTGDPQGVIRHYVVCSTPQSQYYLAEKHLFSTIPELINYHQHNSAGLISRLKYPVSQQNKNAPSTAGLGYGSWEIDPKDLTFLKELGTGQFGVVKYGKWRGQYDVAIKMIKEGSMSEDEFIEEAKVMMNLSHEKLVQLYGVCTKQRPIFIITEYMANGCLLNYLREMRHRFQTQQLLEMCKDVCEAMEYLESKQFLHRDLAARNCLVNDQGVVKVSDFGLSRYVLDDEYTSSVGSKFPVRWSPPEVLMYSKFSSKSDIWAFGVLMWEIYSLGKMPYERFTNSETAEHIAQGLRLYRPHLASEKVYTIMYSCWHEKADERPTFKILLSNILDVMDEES
Chain of Tyrosine-protein kinase ABL2 (Homo sapiens) (P42684 whole entry): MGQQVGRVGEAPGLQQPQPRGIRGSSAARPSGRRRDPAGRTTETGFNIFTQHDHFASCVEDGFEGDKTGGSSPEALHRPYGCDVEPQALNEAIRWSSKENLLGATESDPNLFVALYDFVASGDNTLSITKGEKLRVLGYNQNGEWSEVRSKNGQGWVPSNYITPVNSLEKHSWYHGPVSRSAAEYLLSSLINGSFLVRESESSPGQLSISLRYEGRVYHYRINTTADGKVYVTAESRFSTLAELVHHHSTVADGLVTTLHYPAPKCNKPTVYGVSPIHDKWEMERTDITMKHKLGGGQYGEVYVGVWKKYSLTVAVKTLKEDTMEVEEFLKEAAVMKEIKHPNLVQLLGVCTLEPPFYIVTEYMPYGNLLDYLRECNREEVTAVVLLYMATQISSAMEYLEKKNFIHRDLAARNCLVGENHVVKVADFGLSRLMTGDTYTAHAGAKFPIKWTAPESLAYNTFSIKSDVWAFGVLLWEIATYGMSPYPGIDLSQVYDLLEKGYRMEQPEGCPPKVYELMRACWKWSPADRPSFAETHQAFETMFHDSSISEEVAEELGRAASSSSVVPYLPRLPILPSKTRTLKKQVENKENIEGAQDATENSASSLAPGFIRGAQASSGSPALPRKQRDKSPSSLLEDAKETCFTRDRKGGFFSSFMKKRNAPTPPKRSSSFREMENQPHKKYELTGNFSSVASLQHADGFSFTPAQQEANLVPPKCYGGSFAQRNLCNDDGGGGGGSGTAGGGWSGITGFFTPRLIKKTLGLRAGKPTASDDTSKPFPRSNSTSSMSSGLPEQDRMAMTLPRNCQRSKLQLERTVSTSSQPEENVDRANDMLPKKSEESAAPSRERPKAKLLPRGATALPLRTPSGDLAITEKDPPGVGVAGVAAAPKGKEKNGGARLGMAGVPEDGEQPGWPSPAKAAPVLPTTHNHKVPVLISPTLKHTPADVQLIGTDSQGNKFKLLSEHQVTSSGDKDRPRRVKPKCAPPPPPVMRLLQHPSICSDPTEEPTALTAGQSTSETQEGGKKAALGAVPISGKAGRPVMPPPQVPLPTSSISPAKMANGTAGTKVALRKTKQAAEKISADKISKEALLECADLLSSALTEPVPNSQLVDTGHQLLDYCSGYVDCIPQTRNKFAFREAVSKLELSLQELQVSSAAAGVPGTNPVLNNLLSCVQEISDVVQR
Chain of Tyrosine-protein kinase Blk (Homo sapiens) (P51451 2-505 limits assumed): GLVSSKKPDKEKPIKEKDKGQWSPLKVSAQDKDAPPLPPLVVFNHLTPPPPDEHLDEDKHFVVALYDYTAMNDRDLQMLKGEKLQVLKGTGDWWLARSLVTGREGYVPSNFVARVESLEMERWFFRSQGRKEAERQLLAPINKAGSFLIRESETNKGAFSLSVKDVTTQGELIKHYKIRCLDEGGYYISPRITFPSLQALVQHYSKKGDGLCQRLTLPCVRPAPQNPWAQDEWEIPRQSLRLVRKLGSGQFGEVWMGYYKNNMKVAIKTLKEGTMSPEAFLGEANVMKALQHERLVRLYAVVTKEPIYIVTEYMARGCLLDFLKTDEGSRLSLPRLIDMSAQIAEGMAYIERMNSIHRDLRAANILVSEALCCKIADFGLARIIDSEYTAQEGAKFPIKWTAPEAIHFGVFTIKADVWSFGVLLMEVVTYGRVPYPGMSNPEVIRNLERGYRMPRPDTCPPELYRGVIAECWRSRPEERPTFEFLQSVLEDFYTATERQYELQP

The inhibition is the change of the read-out against control, counted positive when it falls. For `CCn1c(-c2nonc2N)nc2c(C#CC(C)(C)O)ncc(OC3CCNCC3)c21`, the inhibition was 1.99% in assay [1]; -0.54% in assay [2]; 0.66% in assay [3]; 4.72% in assay [4]; 3.17% in assay [5]; 1.83% in assay [6]. In addition, the inhibition in [7] is 4.92%; in [8], 2.02%; in assay [9], 3.67%; in [10] it was -1.51%; in assay [11] it was -4.23%; in assay [12] it was 2.38%. Also, the inhibition turned out to be 3.31% in assay [13]; 3.84% in assay [14]; 7.52% in assay [15]; 1.28% in assay [16]; 1.62% in assay [17]; 0.17% in assay [18]. Also, the inhibition was found to be 0.56% in assay [19] and 3.49% in assay [20].
Consider `CCn1c(-c2nonc2N)nc2c(C#CC(C)(C)O)nc(OC[C@H](N)c3ccccc3)cc21`, for which the inhibition in [1] worked out at 7.77%; in [2], 0.1%; in assay [3] it was 2.5%; in assay [4], 2.86%; in [5], 2.9%; in assay [6] it was 5.79%. Besides, the inhibition in assay [7] is 9.07%; in assay [8] it was 2.63%; in assay [9] it was 3.84%; in assay [10], -1.29%; in [11] it was -3%; in assay [12], 3.73%. Besides, the inhibition is 2.85% in [13]; 3.88% in [14]; 5.18% in [15]; 2.66% in assay [16]; 2.72% in assay [17]; 0.09% in assay [18]. The figures for the inhibition in assay [19] and in [20] were 0.56% and -1.53%, respectively.
Regarding `FC(F)(F)c1cccc(-c2nn3ncccc3c2-c2ccnc(Nc3ccc4c(c3)OCCO4)n2)c1`, the inhibition in [1] stood at 32.5%; in assay [2], 5.94%; in assay [3], 30.6%; in assay [4], 3.95%; in assay [5] it was 30.4%; in [6], 2.44%. The inhibition was 3.89% in [7]; 4.21% in assay [8]; 32.1% in assay [9]; -5.2% in assay [10]; -1.04% in assay [11]; 4.81% in assay [12]. Further, the inhibition is 45.5% in assay [13]; 7.84% in assay [14]; 29.9% in [15]; 4.61% in [16]; 28.5% in assay [17]; -0.12% in assay [18]. The inhibition in assay [19] amounted to 2.88%; in [20], 5.73%.
For `COc1cc2ncn(-c3cc(OCc4ccccc4C(F)(F)F)c(C(=O)N(C)C)s3)c2cc1OC`, the inhibition stood at 1.37% in [1]; 1.14% in [2]; 17.4% in assay [3]; 2.99% in assay [4]; 18.7% in assay [5]; 0.27% in [6]. Further, the inhibition in assay [7] was 0.78%; in assay [8], 4.85%; in assay [9], 11.8%; in assay [10], -0.33%; in assay [11], 1.68%; in assay [12], 0.87%. The inhibition in assay [13] was 7.34%; in assay [14], 3.03%; in [15] it was 3.07%; in [16], -0.28%; in assay [17] it was -0.8%; in assay [18] it was -1.28%. The inhibition in assay [19] was -0.85%; in [20], -1.4%.
On to `CNC(=O)c1cncc(/C=C/c2ccccc2Cl)c1`, for which the inhibition in assay [1] is 8.51%; in [2], 3.01%; in assay [3], 27%; in assay [4], 7.06%; in assay [5], 33.6%; in assay [6], 0.91%. In addition, the inhibition was 0.92% in assay [7]; 4.13% in [8]; 21.1% in assay [9]; 4.02% in [10]; -0.52% in assay [11]; 3.84% in assay [12]. For the same compound, the inhibition stood at 4.55% in [13]; 1.47% in assay [14]; 8.42% in assay [15]; 0.17% in assay [16]; 10% in assay [17]; 1.39% in assay [18]. Further, the inhibition in assay [19] was 2.01%; in assay [20], 0.04%.
Turning to `Nc1nc(-c2cccc(Cl)c2)c(-c2ccc3ncccc3n2)s1`, the inhibition is 7.84% in [1]; 5.66% in [2]; 15.3% in assay [3]; 3.63% in assay [4]; 15.7% in assay [5]; 5.48% in assay [6]. For the same compound, the inhibition in assay [7] was 7.43%; in assay [8], 3.3%; in assay [9], 7.05%; in [10] it was -6.08%; in assay [11] it was -8.66%; in assay [12], 3.51%. For the same compound, the inhibition is 7.22% in [13]; 2.53% in assay [14]; 5.31% in assay [15]; 5.86% in assay [16]; 10.6% in assay [17]; 0.83% in assay [18]. Also, the figures for the inhibition in assay [19] and in [20] were -0.84% and 5.57%, respectively.
In the case of `CS(=O)(=O)CCNCc1ccc(-c2ccc3ncnc(Nc4ccc(OCc5ccccc5)c(C(F)(F)F)c4)c3c2)o1`, the inhibition in assay [1] came out at 2.46%; in assay [2], 4.02%; in assay [3] it was 3.49%; in assay [4] it was 5.33%; in [5] it was 5.35%; in assay [6], 4.27%. The inhibition was 4.07% in [7]; 4.59% in assay [8]; 4.76% in assay [9]; -6% in assay [10]; -6.09% in [11]; 3.53% in assay [12]. The inhibition in [13] was found to be 4.36%; in assay [14], 2.52%; in assay [15], 1.86%; in assay [16], 3.06%; in [17], 3.52%; in assay [18], 1.47%. The inhibition in assay [19] was determined as 1.16%; in [20], 0.54%.
Turning to `CCCN(CCS(C)(=O)=O)Cc1ccc(-c2ccc3ncnc(Nc4ccc(OCc5cccc(F)c5)c(Cl)c4)c3c2)o1`, the inhibition is 2.18% in assay [1]; 3.73% in assay [2]; 3.01% in assay [3]; 6.06% in [4]; 6.41% in assay [5]; 1.67% in assay [6]. For the same compound, the inhibition in assay [7] is 4.89%; in assay [8], 7.3%; in assay [9], 5.25%; in assay [10], -1.63%; in [11], -0.23%; in [12] it was 1.35%. Also, the inhibition in assay [13] is 4%; in assay [14] it was 0.94%; in [15], 3.89%; in [16], 4.08%; in [17], 7.54%; in assay [18], -0.01%. Further, the inhibition was found to be 0.03% in assay [19] and 1.98% in assay [20].

Source of the values: ChEMBL document CHEMBL1961873, “Compounds: GSK PKIS; Assays: Nanosyn kinase panel” (2012).
